# Measured values as given in PubChem BioAssay (EPA / NIEHS).
# Where “and” joins values, the source holds several entries; their conditions need not be identical. Equal entries are not always repeated. Results filed as inconclusive are left out. Calls of active or inactive are those of the source. Rule for the calls, unless noted: active = hit-call score of the fitted dose curve at least 0.9, where 1 is the maximum; inconclusive = response in the unintended direction; inactive = score below 0.9.
# Legend:
# [1] = CCTE_Deisenroth_5AR_NBTE_donor: CCTE's 5alpha-reductase NanoBRET Target Engagement Assay […], Deisenroth Lab (AID 2284319; active = hit-call score of the fitted dose curve at least 0.9, where 1 is the maximum; inactive = score below 0.9); conditions: actives raise or lower the signal
# How it was run: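 Donor NanoLuc luminescence at 460-20 nm is the read-out, serving artifact detection. Transiently expressed SRD5A2-NanoLuc in HEK293T; 5 h total chemical exposure, testosterone tracer added for the final 2 h; fitting bidirectional relative to DMSO baseline.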
# [2] = CCTE_Deisenroth_5AR_NBTE_acceptor: CCTE's 5alpha-reductase NanoBRET Target Engagement Assay - Autofluorescence Screen, Deisenroth Lab (AID 2284321; active = hit-call score of the fitted dose curve at least 0.9, where 1 is the maximum; inactive = score below 0.9;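 note: compound fluorescence in the acceptor channel under 460 nm excitation flags autofluorescence artifacts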); conditions: actives raise or lower the signal
# How it was run: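 Acceptor fluorescence intensity was read as an artifact-detection endpoint. Test chemicals at an assumed nominal 100 uM were excited at 460 nm across three independent runs. Activity was fitted bidirectionally against DMSO.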
# SRD5A2 (gene 6716) = assay: CCTE_Deisenroth_5AR_NBTE_ratio: CCTE's 5alpha-reductase NanoBRET Target Engagement Assay - Ratio, Deisenroth Lab (AID 2284322; active = hit-call score of the fitted dose curve at least 0.9, where 1 is the maximum; inactive = score below 0.9); conditions: actives raise or lower the signal
# How it was run: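 HEK293T transiently expressing SRD5A2-NanoLuc; cells exposed to chemical (8-point, 10 nM - 29.9 uM) for 5 h total, testosterone tracer added for final 2 h. NanoBRET acceptor/donor ratio (650/460 nm), bidirectional fit vs DMSO.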
# TTR (gene 7276) = assay: CCTE_GLTED_hTTR_0.5uM: CCTE's human Transthyretin (hTTR) Inhibition Assay, with 0.5uM TTR, Great Lakes Toxicology and Ecology Division (GLTED) Lab (AID 2284320; active = hit-call score of the fitted dose curve at least 0.9, where 1 is the maximum; inactive = score below 0.9)
# How it was run: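 Cell-free displacement assay in which human TTR at 0.5 uM was incubated with test chemical for 2 h. Displacement of the ANSA probe was read by fluorescence at 380 nm excitation/475 nm emission. Loss of signal was fitted in the positive direction versus DMSO.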
# [3] = CCTE_Deisenroth_DEVTOX-GLR_legacy_CellCount: (Legacy) Viability Assessment in CCTE's DevTox GLR-Endo Assay, Deisenroth Lab (AID 2284331; active = hit-call score of the fitted dose curve at least 0.9, where 1 is the maximum; inactive = score below 0.9); conditions: actives raise or lower the signal
# How it was run: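 Nuclei count by fluorescence high-content imaging (5 fields/well) after 48 h differentiation of RUES2-GLR cells. Two exposures, 24 h apart; 1 nM - 200 uM series; n=4. Bidirectional fit vs DMSO.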
# [4] = test system: SRY-box transcription factor 17 (SOX17) Protein Expression, Deisenroth Lab, SOX17 (gene 64321); assay: CCTE_Deisenroth_DEVTOX-GLR_legacy_Sox17: (Legacy) CCTE's DevTox GLR-Endo Assay Evaluation of SRY-box transcription factor 17 (SOX17) Protein Expression, Deisenroth Lab (AID 2284341; active = hit-call score of the fitted dose curve at least 0.9, where 1 is the maximum; inactive = score below 0.9); conditions: actives raise or lower the signal
# How it was run: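 RUES2-GLR human pluripotent cells, seeded 24 h, then differentiated 48 h in defined media with two chemical exposures 24 h apart (1 nM - 200 uM, 10 points). Sox17+ fraction from high-content fluorescence imaging; bidirectional fit versus 0.2% DMSO.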
# [5] = IUF_NPC2-5_viability_120hr: Viability Assessment at 120 hours in the Leibniz Research Institute for Environmental Medicine (IUF) Neural Progenitor Cell Migration and Differentiation Assay (NPC2-5) (AID 2284312; active = hit-call score of the fitted dose curve at least 0.9, where 1 is the maximum; inactive = score below 0.9)
# How it was run: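 Alamar blue resorufin fluorescence read after 5 days of differentiation, with compound present from day 0 and replenished at day 3. Primary hNPC spheres on laminin-coated plates, 37C; seven concentrations plus solvent control, fitted against DMSO.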
# [6] = VALA_TUBIPS_Antagonist_TubuleLength: VALA Sciences human iPS-derived Endothelial Tubule Formation (TUBIPS) Antagonist Assay (AID 2284313)
# How it was run: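 Cells grown 3 days with 10 ng/ml VEGF, then exposed to compounds in VEGF medium for another 3 days. After fixation, nuclear stain and CD31 immunofluorescence imaging gave mean total tubule length against 0.1% DMSO; suramin (100 uM) inhibition control.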
# [7] = VALA_MIGHUV2_WoundArea: VALA Sciences human Umbilical Vein Endothelial Cell Migration (MIGHUV) Assay, Area of Scratch Wound after Recovery (AID 2284316)
# How it was run: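 HUVEC seeded at 9000 cells/well, scratched after 24 h; test chemical added within 30 min, 6-point concentration response in triplicate (0.1% DMSO vehicle). After 24 h wound recovery, cells fixed and Hoechst-stained nuclei in wound area imaged; Cytochalasin D reference control.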
# [8] = IUF_NPC1_cytotoxicity_72hr: Cytotoxicity Assessment at 72 hours in the Leibniz Research Institute for Environmental Medicine (IUF) Neural Progenitor Cell Proliferation Assay (NPC1) (AID 2284332);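 note: rising LDH signal means more cytotoxicity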
# How it was run: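 Human fetal neural progenitor spheres (0.3 mm) in EGF/FGF proliferation medium, 37C, exposed 72 h without renewal. LDH release in supernatant read by resorufin fluorescence; gain of signal scored relative to dynamic range.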
# [9] = VALA_TUBIPS_Antagonist_CellCount: Viability Assessment in the VALA Sciences human iPS-derived Endothelial Tubule Formation (TUBIPS) Antagonism Assay (AID 2284335)
# [10] = VALA_MIGHUV1_ScratchOnly_WoundArea: VALA Sciences human Umbilical Vein Endothelial Cell Migration (MIGHUV) Assay, Area of Scratch Wound Inhibited Recovery (AID 2284336)
# How it was run: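 HUVEC monolayers (9000 cells/well) were scratched after 24 h, dosed within 30 min (six concentrations, triplicate, 0.1% DMSO), allowed 24 h recovery, then fixed. Hoechst-stained nuclei in the wound imaged; cytochalasin D as reference.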
# [11] = VALA_TUBHUV_Agonist_TubuleLength: VALA Sciences human Umbilical Vein Endothelial Tubule Formation (TUBHUV) Agonism Assay (AID 2284337)
# How it was run: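 HUVEC co-cultured with fibroblasts (1:3) 3 days in 10 ng/ml VEGF, then 3 days with compound plus VEGF; 0.1 % DMSO neutral control. Fixed, nuclear and CD31 stained; tubule length by fluorescence imaging.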
# [12] = VALA_TUBIPS_Agonist_CellCount: Viability Assessment in the VALA Sciences human iPS-derived Endothelial Tubule Formation (TUBIPS) Agonism Assay (AID 2284338)
# IYD (gene 389434) = assay: CCTE_GLTED_hIYD: CCTE's human Iodotyrosine Deiodinase (xIYD) Inhibition Assay, Great Lakes Toxicology and Ecology Division (GLTED) Lab (AID 2284317);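 note: cell-free human IYD enzyme made in baculovirus insect cells; iodide freed from monoiodotyrosine measured by cerium arsenite color change at 420 nm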
# How it was run: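 hIYD: baculovirus-expressed human IYD deiodinated monoiodotyrosine for 3 h with test chemical; free iodide was measured by Sandell-Kolthoff absorbance at 420 nm and normalized to MNT and DMSO/NaOH controls.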
# [13] = CCTE_Mundy_HCI_iCellGluta_NOG_NeuriteLength: CCTE's Neurite Outgrowth Assay in iCellGluta cells for Neurite Length, Mundy Lab (AID 2284318)
# How it was run: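 Automated high-content imaging of betaIII-tubulin (Alexa Fluor-488) and Hoechst-stained cells gave neurite length, normalized to the DMSO baseline.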
# [14] = CCTE_Mundy_HCI_iCellGluta_NOG_NeuronCount: CCTE's Neurite Outgrowth Assay in iCellGluta cells for Neuron Count, Mundy Lab (AID 2284340);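 note: cells fixed about 48 h after compound addition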
# How it was run: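 Neuron count read by automated high-content imaging of Hoechst 33342 and betaIII-tubulin/Alexa Fluor-488 labelling in human iPSC glutamatergic neurons. Activity fitted relative to DMSO.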
# [15] = CCTE_Mundy_HCI_iCellGluta_NOG_NeuriteCount: CCTE's Neurite Outgrowth Assay in iCellGluta cells for Neurite Count, Mundy Lab (AID 2284342);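 note: chemical exposure about 48 hours starting 2 hours after plating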
# Method: CCTE_Mundy_HCI_iCellGluta_NOG is a multiplexed, cell-based-readout assay that uses iCell GlutaNeurons from FUJIFILM Cellular Dynamics, Inc. (FCDI), human glutamatergic enriched neurons derived from induced pluripotent stem (iPS) cells, with measurements taken at 50.33 hours after chemical dosing in a microplate: 96-well plate.CCTE_Mundy_HCI_iCellGluta_NOG_NeuriteCount is one of four components of the CCTE_Mundy_HCI_iCellGluta_NOG assay. It measures neurite outgrowth related to number of neurites using High Content Imaging of fluorescently labelled markers.Data from the assay component CCTE_Mundy_HCI_iCellGluta_NOG_NeuriteCount was analyzed at the endpoint CCTE_Mundy_HCI_iCellGluta_NOG_NeuriteCount in the positive analysis fitting direction relative to DMSO as the negative control and baseline of activity. Using a type of morphology reporter, loss-of-signal activity can be used to understand developmental effects.
# Exposure starts 2 hours post-plating by adding 10 ul of the working solution to 90 ul of media in the wells for a 1/10 dilution. Forty-eight hours after chemical treatment cells are fixed by direct addition of 100 ul of warm (37C) Dulbecco's phosphate buffered saline (DPBS) fixative solution containing 8% paraformaldehyde, 8% sucrose, and 0.1% of 3 mg/ml Hoechst 33342 into each well. Primary antibodies are prepared by dilution in Immunocytochemical Staining Buffer (ISB), 10X Dulbecco's PBS, 0.1% Saponin, 5% Bovine Serum Albumin, 0.5% NaN3 (Sodium Azide) and betaIII-tubulin (rabbit anti-betaIII-tubulin, 1:800) followed by Alexa Fluor-488 secondary (1:500) to label neuronal cell bodies and neurites. A Cellomics ArrayScan VTi HCS Reader is used for automated image acquisition and analysis of neurite outgrowth.
smiles,measurement,setting,value
CCc1ccccc1O,outcome,[1],inactive
same,outcome,[2],inactive
same,outcome,SRD5A2 (gene 6716),inactive
O=C(O)CCC(F)(F)C(F)(F)C(F)(F)C(F)(F)C(F)(F)C(F)(F)F,AC50,TTR (gene 7276),3.66 µM (active)
CN(C)CCOC(c1ccccc1)c1ccccc1,AC50,[3],63.9 µM (active)
same,AC50,[4],58.1 µM (active)
CN(Cc1cnc2nc(N)nc(N)c2n1)c1ccc(C(=O)N[C@@H](CCC(=O)O)C(=O)O)cc1,AC50,[3],0.359 µM (active)
same,outcome,[4],inactive
O=C(CCCN1CCC(O)(c2ccc(Cl)cc2)CC1)c1ccc(F)cc1,outcome,[5],inactive
same,outcome,[6],inactive
same,outcome,[7],inactive
same,outcome,[8],inactive
same,outcome,[9],inactive
same,outcome,[10],inactive
same,outcome,[11],inactive
same,outcome,[12],inactive
CCCCCCCCCCCCOC(=O)c1cc(O)c(O)c(O)c1,AC50,IYD (gene 389434),22.9 µM (active)
OCC(F)(F)C(F)(F)C(F)(F)C(F)(F)C(F)(F)C(F)(F)C(F)(F)C(F)(F)C(F)(F)C(F)(F)C(F)(F)F,outcome,[13],inactive
same,AC50,[14],1.55 µM (active)
same,outcome,[15],inactive
O=P(O)(O)CCC(F)(F)C(F)(F)C(F)(F)C(F)(F)C(F)(F)C(F)(F)C(F)(F)C(F)(F)F,outcome,IYD (gene 389434),inactive
same,outcome,[13],inactive
same,AC50,TTR (gene 7276),2.24 µM (active)
same,outcome,[15],inactive
NC(=NCCCCCCN=C(N)/N=C(\N)Nc1ccc(Cl)cc1)/N=C(\N)Nc1ccc(Cl)cc1,AC50,IYD (gene 389434),54.7 µM (active)
same,AC50,[2],50 µM (active)
same,AC50,SRD5A2 (gene 6716),81 µM (active)
O=P(O)(O)CCC(F)(F)C(F)(F)C(F)(F)C(F)(F)C(F)(F)C(F)(F)F,outcome,[13],inactive
same,AC50,TTR (gene 7276),6.47 µM (active)
same,outcome,[14],inactive
same,outcome,[15],inactive
Oc1c(Cl)cc(Cl)cc1Sc1cc(Cl)cc(Cl)c1O,AC50,IYD (gene 389434),56.9 µM (active) and 88.2 µM (active) and 100 µM (active)
CCCCCCCCCCCCOS(=O)(=O)O,AC50,[1],50 µM (active)
same,AC50,[2],44.8 µM (active)
same,AC50,SRD5A2 (gene 6716),83.9 µM (active)
CC(C)c1c(C(=O)Nc2ccccc2)c(-c2ccccc2)c(-c2ccc(F)cc2)n1CC[C@@H](O)C[C@@H](O)CC(=O)O,outcome,[5],inactive
same,AC50,[13],0.0462 µM (active)
same,outcome,[8],inactive
same,AC50,[14],10.1 µM (active)
same,AC50,[15],0.094 µM (active)
Cc1cc(Cc2cc(C)cc(C(C)(C)C)c2O)c(O)c(C(C)(C)C)c1,AC50,IYD (gene 389434),24.2 µM (active)
